GLP-1R agonist: qHTS of GLP-1 Receptor Agonists; actives 0.007% (n = 380,000); Potency, µM (top dose mostly 45.6 µM), usual class: activators; AID 624172, 2012; HEK293 GLP-1R CRE-luciferase, luminescence, 4-6 h; cells express a hypersensitive GLP-1R form; Glucagon-like peptide 1 receptor (Homo sapiens), P43220
GLP-1R inv ag: qHTS of GLP-1 Receptor Inverse Agonists (Inhibition Mode) | Potency, µM (doses to about 38.3 µM), actives largely listed as inhibitors | actives 1.6% (n = 410,000) | HEK293 GLP-1R CRE-luciferase, luminescence, 24 h; GLP-1R form is constitutively active | Glucagon-like peptide 1 receptor (Homo sapiens), P43220; note: nearly all actives have a fitted effect of over 55% in size
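qHTS in 1536-well format: reporter HEK293 cells expressing constitutive GLP-1R activity in DMEM + 10% Nu serum, 24 hr with compounds at 37 deg C, luminescence read after 12 min with detection reagent.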
DRD3 antagonist: qHTS of D3 Dopamine Receptor Antagonist: qHTS; D(3) dopamine receptor (Homo sapiens), P35462; D3R cells, DiscoveRx beta-arrestin luminescence, antagonist mode; stronger effect = lower value; max response, negative = inhibition, %; actives 2.5% (n = 360,000); AID 652054, 2013; in the data active = max response below about -50%; inconclusive = no clear call, values can overlap the other calls
Target sequence (P35462 whole entry, looked up): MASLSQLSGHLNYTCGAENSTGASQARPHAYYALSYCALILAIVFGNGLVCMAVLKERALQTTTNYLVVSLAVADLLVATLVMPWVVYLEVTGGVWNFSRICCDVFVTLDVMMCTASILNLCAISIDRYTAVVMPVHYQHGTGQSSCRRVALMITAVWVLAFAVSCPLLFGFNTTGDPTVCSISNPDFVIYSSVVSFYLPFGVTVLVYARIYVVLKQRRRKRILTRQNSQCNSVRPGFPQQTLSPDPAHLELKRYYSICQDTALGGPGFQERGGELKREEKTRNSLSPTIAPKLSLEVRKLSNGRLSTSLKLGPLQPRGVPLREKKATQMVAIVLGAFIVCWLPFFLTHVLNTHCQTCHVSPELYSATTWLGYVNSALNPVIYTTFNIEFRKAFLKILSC
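Cells expressing the human receptor were seeded at 1500 cells/well, incubated overnight at 37 degrees C in 5% CO2, then exposed to library compounds with dopamine controls for 90 minutes at 37 degrees C before luminescent detection.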
DRD3 agonist: qHTS of D3 Dopamine Receptor Agonist: qHTS | D3R DiscoveRx beta-arrestin cells, luminescence, 90 min | max activation, % | AID 652048, 2013 | actives 0.58% (n = 410,000); in the data active = max activation above about 30%
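Agonist mode: compounds and dopamine controls were applied to plated cells for 90 min at 37 degrees C after an overnight attachment at 1500 cells/well. Luminescent read-out followed 30 - 60 minutes at room temperature with DiscoveRx detection reagent.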
Each line names hits and unclear results; the compound was inactive in the other large screens; ! = a repeat was not active. Most compounds without a hit are left out; they make up all but 4.3% or so of the library. Unless noted, calls come from the whole dose curve; as a rule, active = well fitted curve in the direction sought with a large enough effect; inconclusive = small, poorly fitted or top-dose-only effect, or another doubt; inactive = no such curve, though single readings can be large; an effect the other way counts as inactive or inconclusive.

COc1ccc(-c2csc(N(CCCN(C)C)C(=O)c3ccccc3C)n2)cc1	GLP-1R inv ag 2.8µM
Cc1ccc(CN2CCN(/N=C/c3ccccc3)CC2)cc1	none
COc1cc(OC)c(NC(=O)N2CCC(CN3CCCC3)CC2)cc1Cl	none (no result: GLP-1R agonist, DRD3 antagonist)
O=C(NCc1ccc(F)cc1)Nc1nnc([C@@H]2C[C@H](O)[C@@H](CO)O2)s1	none
O=C(NCCCN1CCN(c2cccc(Cl)c2)CC1)C1(S(=O)(=O)c2ccc(Cl)cc2)CC1	GLP-1R inv ag inconclusive, DRD3 antagonist -57
CC(=O)Nc1ccc(Nc2nc3ccc(Cl)cc3n3cnnc23)cc1	none (no result: GLP-1R agonist, DRD3 antagonist)
Cc1ccc(-n2[nH]c(C)c(/C=N/Nc3ccc([N+](=O)[O-])cc3[N+](=O)[O-])c2=O)cc1	DRD3 antagonist -56
Nc1c(C(=O)c2ccccc2)sc2c1c(=O)[nH]c(=O)n2-c1ccccc1	DRD3 antagonist -52.8
CCc1nn2cc(-c3ccccc3)nc2s1	GLP-1R inv ag 5.62µM
COC(=O)c1c(C(=O)OC)c2c(-c3ccccc3)cc3cccc1n32	GLP-1R inv ag 8.9µM, DRD3 agonist 34
CCCC(O)c1nc2ccccc2n1CCCCOc1ccc(OC)cc1 (configuration not stated)	GLP-1R inv ag inconclusive (no result: GLP-1R agonist, DRD3 antagonist)
Cc1cc(C)c(S(=O)(=O)/N=C2\C=C(Nc3ccc(C(=O)O)cc3)C(=O)c3ccccc32)c(C)c1	GLP-1R inv ag inconclusive, DRD3 antagonist -77.2
O=C(c1ccco1)N(Cc1ccc(Cl)cc1)Cc1ccco1	GLP-1R inv ag inconclusive
O=c1cc(-c2c(F)c(F)c(F)c(F)c2F)oc2ccccc12	DRD3 antagonist -67.4
CCc1ccc(C(=O)c2cn(Cc3ccc(F)cc3)c3cc(OC)c(OC)cc3c2=O)cc1	GLP-1R inv ag inconclusive (no result: GLP-1R agonist, DRD3 antagonist)
O=c1c(C=Nc2ccc(Oc3ccccc3)cc2)c[nH]n1-c1cccc(Cl)n1	DRD3 antagonist -56.1
Cc1nc(SCC(=O)Nc2ccc(F)cc2)c(C#N)c(C)c1CC(=O)c1ccc(Br)cc1	none
N/C(=N\OC(=O)N1CCOCC1)c1ccc(Br)cc1	GLP-1R inv ag inconclusive
CCN1/C(=C/c2ccc3ccccc3[n+]2CC)C=Cc2ccccc21	GLP-1R inv ag inconclusive, DRD3 antagonist -52.5
O=C(NCCCN1CCN(c2ccc(F)cc2)CC1)Nc1ccc(Cl)cc1	GLP-1R inv ag inconclusive (no result: DRD3 antagonist)
COc1cc(/C=C/CN2CCN(Cc3ccc(C)o3)C(CCO)C2)ccc1O (configuration not stated)	DRD3 antagonist -61
Cc1ncsc1C(=O)N1N=C2/C(=C/c3ccccc3)CCCC2C1c1ccccc1 (configuration not stated)	GLP-1R inv ag 3.98µM
COc1ccc(Cl)cc1NC(=O)Cn1nc(C(F)(F)F)c2c1CCC2	GLP-1R inv ag inconclusive (no result: DRD3 antagonist)
COc1ccc(-c2nn(C)c3sc(C(=O)Nc4cccc(F)c4)cc23)cc1OC	GLP-1R inv ag inconclusive (no result: GLP-1R agonist, DRD3 antagonist)
O=C(CCC1N=C2c3ccccc3N=C(SCC(=O)Nc3ccccc3F)N2C1=O)NCc1ccco1 (configuration not stated)	none (no result: GLP-1R agonist, DRD3 antagonist)
COc1cccc(C2C(C(=O)Nc3nc4ccccc4s3)=C(C)NC3=C2C(=O)CC(C)(C)C3)c1OC (configuration not stated)	none
CCOC(=O)C1CCCN(C(=O)c2ccccc2NC(=O)c2nsc3ccccc23)C1 (configuration not stated)	none (no result: GLP-1R agonist, DRD3 antagonist)
Cc1nc(S(=O)(=O)N(C)c2ccccc2)c(C#N)c(C)c1Cl	GLP-1R inv ag 5.6µM
CC(Nc1nc(N2CCNCC2)nc2ccccc12)c1ccccc1 (configuration not stated)	GLP-1R inv ag 11µM
O=C(O)c1ccc(NC2=C/C(=N/S(=O)(=O)c3ccccc3)c3ccccc3C2=O)cc1	GLP-1R inv ag inconclusive, DRD3 antagonist -91.6
NC(=S)N/N=C1\CC(c2ccc3c(c2)OCCO3)Oc2ccc(F)cc21 (configuration not stated)	GLP-1R inv ag 3.5µM
N=c1sccn1CC(=O)NCCc1ccc(Cl)cc1Cl	GLP-1R inv ag inconclusive, DRD3 antagonist -50.0
CCOC(=O)c1c(C)oc2nc(C)nc(NCC3CCN(Cc4ccccc4C)CC3)c12	none (no result: GLP-1R agonist, DRD3 antagonist)
Cc1ccccc1OCCSc1nc2ccc(NC(=O)c3cccs3)cc2s1	GLP-1R inv ag 12.6µM (no result: GLP-1R agonist, DRD3 antagonist)
Cc1ccc([N+](=O)[O-])c(OCCN2CCC(Cc3ccccc3)CC2)c1	GLP-1R inv ag inconclusive, DRD3 antagonist -83
CCn1c(CNC(=O)c2ccc(OC)cc2)nnc1SCC(=O)Nc1cccc(C)c1	none (no result: DRD3 antagonist)

Screening data: PubChem, National Center for Advancing Translational Sciences (NCATS)
